Each structure is given as a SMILES string. Among all 69,000 compounds or so, about 8,600 (12%) showed an effect of 50% or more. The entries come from a sample that favours strong results as a whole.

For this experiment, the system named is Plasmodium berghei. Briefly: Screen against P. berghei liver stage (PbLuc), transformed with Luciferase, at 10uM. Conditions: tested at 10 uM. The format is functional, HepG2.
With `Cc1cc(CN(C)Cc2cc3c(cc2OC(F)F)OCO3)on1`, the INHIBITION was found to be -19.9%.

Take `c1cc(CNCC2Cn3nncc3CO2)ccn1` (stereo not drawn): the INHIBITION stood at 29.8%.

Turning to `Cc1nc(-c2ccco2)ccc1C(=O)N1CCn2c(C)nnc2C1`, the INHIBITION is -17.6%.

Regarding `COc1cc(N2CCC(c3nccn3Cc3ccccn3)CC2)ncn1`, the INHIBITION is 8.97%. The same measure for `O=C(C1CCOc2ccccc2C1)N1Cc2cnn(CCO)c2C1` (stereo not drawn): 27.6%.

For the molecule `CC(C)c1n[nH]c(C2CN(C(=O)CCc3cscn3)CCO2)n1` (stereo not drawn), the INHIBITION is given as -15.52%. `CN1CC2(CCN(c3ncnc4c3CCNC4)CC2)OC1=O`: the INHIBITION is recorded as 49.5%. As for `COc1ccccc1CNC(=O)C(C)n1cc2c(n1)c(C)nn2C` (stereo not drawn), the INHIBITION amounted to 21.7%. The same measure for `Cc1ccc(OCC(=O)N2C[C@@H]3CN(C)CCO[C@@H]3C2)cc1`: 37.9%; for `CSc1ncc(C(=O)N2C[C@@H]3CC[C@H]2CN(Cc2ccccc2)C3)cn1`: -9.76%.

Consider `CN(C)CCOc1ccc(N(C)S(=O)(=O)c2cnn(C)c2)cc1`, for which the INHIBITION worked out at 32.3%. The same measure for `O=C1CC(c2ccsc2)c2sc(C(=O)O)c(-c3ccc(F)cc3)c2N1` (stereo not drawn): -8%; for `O=C(c1cscn1)N1CC[C@@H]2[C@@H]1CCN2CC1CCOC1` (stereo partly drawn): 49.4%. Next, `CC(=O)N(C)Cc1ccccc1NC(=O)N(C)CCc1cccs1`: 52.3%; `Cc1nn2c(-c3snnc3C)nnc2s1`: 61.8%; `Nc1cc(-c2cccs2)nn(CC(=O)N2CCc3ccccc32)c1=O`: 72.2%.

As for `Cc1cccc(-c2nc3cc(S(=O)(=O)N4CCCC4)ccc3n2C)n1`, the INHIBITION was -7.53%. Next, `CC1CN(C)CCN1C(=O)c1cnn(-c2cccc(Cl)c2)c1` (stereo not drawn): 74.4%; `Cn1nc(C2CCN(C(=O)c3cnccn3)C2)cc1CCO` (stereo not drawn): 45.2%. The same measure for `CSc1nccc(N2CCC(NCc3nc(C)cc(C)n3)CC2)n1`: 8.7%; for `Nc1nc2nc(C3CCCN(C(=O)c4cnccn4)C3)ccc2s1` (stereo not drawn): 26.8%; for `CN(C)C(=O)Cc1nc(CN2CCCCC2Cn2cncn2)cs1` (stereo not drawn): 19.1%. Next, `CCn1cc(NC(=O)C2CCC(=O)N2Cc2ccc(C)o2)cn1` (stereo not drawn): 16.1%.

With `O=C(Cc1ccccc1F)NCC1CCN(CCN2CCOCC2)C1` (stereo not drawn), the INHIBITION was 64.7%. The same measure for `CC(C)N1CCOC(CC(=O)N2CCCN(Cc3ccncc3)CC2)C1` (stereo not drawn): 58.5%; for `CCN(CC)CCNc1ncc(-c2cc(C)no2)c(-c2ccoc2C)n1`: 33.5%. As for `CCOc1ccccc1NC(=O)N(CCO)Cc1ccsc1`, the INHIBITION is reported as -8.51%. The same measure for `OC1CN(c2nc3c(C(F)(F)F)cccc3s2)C1`: -40%; for `O=C(O)c1cc(S(=O)(=O)Nc2ccccc2)cc2c1OCCO2`: 31.8%; for `c1cc2c(cc1Cn1cc(C3CCCNC3)nn1)CCCO2` (stereo not drawn): 16.7%.

In the case of `CCOc1ccc(CN2CC[C@@H]3CC[C@H](C2)N3)cc1CO`, the INHIBITION was 31.2%. The same measure for `CC(C)c1noc(C(C)N2CCN(Cc3cccnc3)CC2)n1` (stereo not drawn): 15.5%; for `CCOc1cc(C(=O)N2CCOCC2)cc2occc12`: 36.6%; for `COc1ccc(F)c(CNC2CCCc3nc(N(C)C)ncc32)c1` (stereo not drawn): 37.6%. Turning to `Cc1cc(C(F)(F)F)nc(CCNC(C)Cn2cncn2)n1` (stereo not drawn), the INHIBITION is reported as 8.86%.

With `O=C(Cc1ccc(F)cc1)NCCNS(=O)(=O)C1CCCC1`, the INHIBITION came out at 54.9%. The same measure for `CC(C)[C@H]1CN(c2ccncc2)C[C@@H]1NC(=O)C1(C#N)CCOCC1`: 10.9%; for `CCN1CCOCC2(CCCN(c3nncs3)C2)C1` (stereo not drawn): 52.3%. As to `Cc1cc(CN2CCC(N(C)Cc3noc(C4CC4)n3)C2)on1` (stereo not drawn), the INHIBITION is 19.5%. Regarding `CCCN1CCC(c2nc3ccc(-c4ccccc4)cn3n2)CC1`, the INHIBITION is recorded as 54.8%.

As to `CC(=O)N1C[C@@H](F)[C@@H](OCc2nc3ccccc3o2)C1`, the INHIBITION is on record as -15.6%. Next, `O=C(Nc1cc(C(F)(F)F)c[nH]c1=O)N1CCSCC1`: -43.6%; `N#Cc1cnc(NCc2cccc(C(=O)N3CCCC3)c2)c(Cl)c1`: 57.5%.

Take `COCC(=O)N1CCN(CCn2cccn2)c2nc(C)ccc2C1`: the INHIBITION worked out at 21.4%. The same measure for `CN1CCc2[nH]nc(C(=O)N3CCCC4(CC3)CNC(=O)O4)c2C1` (stereo not drawn): 46.1%; for `CC(C)c1nnc2n1CCN(CCS(=O)(=O)c1ccccc1)C2`: 4.71%. Next, `CS(=O)(=O)N1CCO[C@@H]2CCN(Cc3ccncc3)CC[C@H]21`: 23.6%; `Cc1nc(C)n(CC2CCCN2CCC(=O)N2CCCCC2)n1` (stereo not drawn): -8.11%; `O=C(Cc1ccccc1)N1CCn2cc(Cn3cncn3)nc2C1`: -28.7%. The same measure for `COC[C@@]12CCO[C@@H]1CCN(Cc1ccc(C)s1)C2`: 55.7%.

With `O=C(c1cccnc1)N1Cc2[nH]nc(COCCO)c2C1`, the INHIBITION is 40.8%. Next, `Cc1ccc(C(=O)NC2CCCN(S(C)(=O)=O)C2)c(=O)[nH]1` (stereo not drawn): 19.7%; `O=C(Nc1ccc(CC(=O)N2CCSCC2)cc1)NC1CCCC1`: 33.2%.

For the origin of these results see ChEMBL document CHEMBL4513216, “Probing the Open Global Health Chemical Diversity Library for Multistage-Active Starting Points for Next-Generation Antimalarials” (ACS Infect Dis, 2020).
